Source: PubChem
Shown are actives, neighbours in structure and some others; about 6.6% of the full set was active somewhere.
TGFb SMAD3 inh = blocks TGF-b signaling; 1.2% of 410,000 active; HepG2 CAGA-GFP TGF-b/SMAD3 reporter, GFP fluorescence, 18 h; TGF-beta stimulated, 500 pg/mL final; Potency, µM (titrated, usually from 46.1 µM), without a hit: at the top dose activity, negative = inhibition, most hits filed as inhibitors; further: on the % scale 0 is the no-effect control and ±100 the full control effect; nearly all actives have a fitted effect of over 65% in size
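Inhibition of TGF-beta-driven CAGA-GFP reporter expression in HEPG2 cells is measured by cellular GFP fluorescence after 18 h stimulation with 500 pg/mL recombinant TGF-beta in 1% FBS medium at 37 degrees C.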
HT1080NT lethal = kills 2HG-producing HT-1080-NT fibrosarcoma cells; HT-1080-NT fibrosarcoma viability, CellTiter-Glo ATP luminescence, 48 h; Potency, µM (top dose mostly 46.1 µM), inactives show at the top dose activity, negative = less viability, usual class: cytotoxic; 1.6% of 360,000 active;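 further: NT is the 2HG producing partner of a matched IDH1 knockdown line; 0% = DMSO-treated cells and -100% = media-only wells without cells; nearly all actives have a fitted effect of over 55% in size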
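Luminescent CellTiter-Glo readout after 48 hours of compound exposure at 37 degrees C defined viability of HT-1080-NT cells. Activity was normalized to DMSO wells and cell-free media wells; concentration-response curves were fitted and assigned curve classes.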
HepG2 tox = counter-screen for TGF-b inhibitors: cytotoxicity in HepG2 cells. AID 588856. 0.76% of 410,000 active. HepG2 CAGA-GFP viability, ATP luminescence, 18 h. Potency, µM (doses to about 46.1 µM), inactives show at the highest dose activity change, negative = cytotoxicity, usual class: cytotoxic
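CellTiter-Glo luminescence gave cytotoxicity after 18 hours at 37 degrees C. The cells were HepG2 CAGA-GFP in 1% FBS DMEM, stimulated with 500 pg/mL TGF-beta after compound addition. %Activity was normalised to no-cell wells (complete cell-killing) and DMSO (no toxicity), and curves were fitted and classified.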
HT1080 IDH1KD tx = HT-1080 IDH1 knockdown cell toxicity (counter line); Potency, µM (top dose mostly 46.1 µM), for inactives: at the highest dose activity, negative = toxicity, hits mostly cytotoxic; HT-1080 IDH1 knockdown viability, ATP luminescence, 48 h; 2% of 360,000 active; AID 686971;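 further: 0% = DMSO wells and -100% = cell-free medium wells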
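HT-1080-IDH1KD cells (IDH1 knocked down), 750/well in RPMI with 5% FBS, treated with compound 48 h at 37 degrees C. Viability by CellTiter-Glo luminescence, normalised to DMSO and no-cell wells; concentration-response curves classed.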
KB-3-1 tox = KB-3-1 parental cell cytotoxicity; KB-3-1 viability, CellTiter-Glo ATP luminescence, 72 h; Potency, µM (series often up to 46.1 µM), usual class: cytotoxic; 1.4% of 400,000 active; AID 1347075; further: on the % scale 0 is the no-effect control and ±100 the full control effect; nearly all actives have a fitted effect of over 60% in size
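Multi-concentration cytotoxicity screen in KB-3-1 cells grown in DMEM lacking phenol red with 10% FBS. After 72 h at 37 °C with compound, ATP-dependent luminescence was recorded.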
KB-V1 MDR tox = KB-V1 MDR subline cytotoxicity. Potency, µM (doses to about 46.1 µM), hits mostly cytotoxic. KB-V1 MDR cells viability, CellTiter-Glo, 72 h. 3.4% of 400,000 active; further: on the % scale 0 is the no-effect control and ±100 the full control effect; nearly all actives have a fitted effect of over 60% in size
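Luminescent ATP read-out (CellTiter-Glo, 10 min) measures survival of drug-selected KB-V1 MDR cells after 72 h, 37 degrees C compound exposure. Medium: phenol-red-free DMEM, 10% FBS. Values from fitted concentration-response curves.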
The depositor's hits bear a star; i = inactive; u = inconclusive; x = no result given; [ ] = remark or other dose. The call rests on the fitted dose curve; in most records, active means well fitted curve in the direction sought with a large enough effect; inconclusive means small, poorly fitted or top-dose-only effect, or another doubt; inactive means no such curve, though single readings can be large; an effect the other way counts as inactive or inconclusive. Potency means the concentration at half of the fitted maximal effect.

SMILES	TGFb SMAD3 inh	HT1080NT lethal	HepG2 tox	HT1080 IDH1KD tx	KB-3-1 tox	KB-V1 MDR tox
c1nc(N2CCCC2)c2[nH]cnc2n1	-11%	11%	0%	-23%	i	u
CCOC(=O)c1c(C)nc2sc(C(=O)Nc3ccc(C(C)=O)cc3)c(N)c2c1-c1ccc(OC)cc1	u	u	-27%	u	u	u
CCOc1ccc(NS(=O)(=O)c2cc(NC(=O)c3ccc(C)cc3)ccc2Cl)cc1	u	2.3µM*	-7%	3.7µM*	u	0.82µM*
COc1ccc(C)cc1-n1nnnc1SCC(=O)NC1CCS(=O)(=O)C1 (stereo not given)	-2%	6%	0%	3%	i	u
C=CC[n+]1c(-c2ccc(OC)cc2)csc1NNC(=O)Nc1ccccc1	u	u	-4%	u	i	23µM*
Cc1ccccc1C(=O)N1CCN(c2ccc([N+](=O)[O-])c(NCc3cccnc3)c2)CC1	4%	0%	-3%	-2%	i	4.1µM*
O=C1C(c2ccncc2)N(CCC2=CCCCC2)C(=O)CN1C1CCCCC1 (stereo not given)	-29%	3%	-24%	-9%	i	11µM*
COc1ccccc1C(=O)N1c2ccccc2Sc2ccccc21	u	-14%	-27%	-24%	21µM*	u
COc1ccc(CNC(=O)c2cn(Cc3ccccc3OC)c(=O)s2)cc1	-18%	-4%	5%	-4%	i	7.3µM*
c1ccc(-c2sc3ccccc3c2-c2ccc(OCCN3CCOCC3)cc2)cc1	-1%	0%	-15%	-2%	i	i
CCOC(=O)c1cccc(NC(=O)Nc2ccc3c(c2)N(C)C(=O)c2ccccc2S3)c1	u	x	-18%	x	i	i
COc1ccccc1CNc1ncnc2c1c(-c1ccccc1)cn2-c1ccc(Br)cc1	-5%	x	-30%	x	x	x
CCOc1ccc(-n2c(SCc3cc(=O)oc4cc(C)ccc34)nnc2-c2cccnc2)cc1	5%	7%	-4%	14%	i	u
Cc1ccccc1Cn1nnc2c1C(=O)c1ccccc1C2=O	3.5µM*	-9%	-88%	23µM*	u	13µM*
COc1ccc(-c2onc(C)c2C)cc1S(=O)(=O)Nc1cc(Cl)ccc1C	-19%	x	-35%	x	x	x
CCn1c(C(=O)NCc2ccccc2OC)cc2sccc21	-1%	x	-24%	x	i	i
O=C(CSc1nc(=O)[nH]c2c1CCCC2)Nc1ccccc1C(F)(F)F	19%	x	-2%	x	x	x
COc1ccc(NC(=O)Cn2cnc3c(oc4ccccc43)c2=O)cc1OC	-3%	x	-1%	x	i	u
CCNC(=O)CN(C1CCCCC1)S(=O)(=O)c1ccc(F)cc1	-3%	3%	-17%	4%	i	13µM*
Cc1cc(-c2nnc3n2N=C(c2ccccc2)CS3)n[nH]1	-14%	4%	-15%	10%	i	i
Cc1cc(C)n(/N=C/c2ccccc2)c(=O)c1C#N	-16%	9%	0%	24%	i	i
COc1ccc(NC(=O)C(=O)NCCC2CCCCN2S(=O)(=O)c2ccccc2)cc1 (stereo not given)	-23%	u	-37%	13µM*	4.6µM*	u
Clc1ccc(Nc2nc(-c3ccccc3)c3cc(Cl)ccc3n2)cc1	20%	x	9%	x	x	x
c1ccc(Cn2c[n+](Cc3ccccc3)c3ccccc32)cc1	10%	u	-3%	u	23µM*	i
CCc1cc(=O)oc2cc3occ(-c4ccc(OC)c(F)c4)c3cc12	-52%	5.2µM*	-44%	5.2µM*	18µM*	1.6µM*
SMILES	TGFb SMAD3 inh	HT1080NT lethal	HepG2 tox	HT1080 IDH1KD tx	KB-3-1 tox	KB-V1 MDR tox
CC12CCC(C(=O)Nc3cccc(Cl)c3)(C(Br)C1=O)C2(C)C (stereo not given)	-29%	-14%	-25%	-10%	u	15µM*
CN(Cc1ccccc1)c1nc2c(c(=O)[nH]c(=O)n2C)n1CCCSc1ncccn1	8%	-3%	-12%	-11%	u	2.6µM*
CCOC(=O)c1ccc(N2C(=O)c3n[nH]c(-c4ccco4)c3C2c2cccc([N+](=O)[O-])c2)cc1 (stereo not given)	u	u	-56%	u	u	18µM*
CCOC(=O)c1c(C)[nH]c(C(=O)N/N=C/c2cc([N+](=O)[O-])ccc2O)c1C	-21%	-26%	-13%	u	12µM*	u
CC(=O)Nc1cccc(-c2cc(NC=O)c3ncc(-c4ccc(C(C)=O)cc4)n3c2)c1	u	23µM*	-2%	-6%	i	i
C[n+]1ccccc1COc1ccc(C(C)(C)C)cc1	8%	-10%	1%	-23%	23µM*	u
COc1cc(OC)c(OC)cc1CCC(C)NCCC(c1ccccc1)c1ccccc1 (stereo not given)	14µM*	u	11µM*	u	i	i
CC1CCN(c2oc(/C=C/c3ccc(F)cc3)nc2C#N)CC1	9%	x	-6%	x	i	u
CCOc1ccc(N(CC)S(=O)(=O)N2CCCC(C(=O)NCc3ccccc3OCC)C2)cc1 (stereo not given)	u	x	-11%	x	i	i
Cn1c(=O)c2c(nc(NCc3ccc4c(c3)OCO4)n2Cc2ccccc2)n(C)c1=O	-26%	u	-20%	u	23µM*	i
COc1ccc(CNC(=O)COC(=O)CC2CC3CCC2C3)cc1OC (stereo not given)	u	-2%	-30%	-1%	i	i
CSc1cccc(NC(=O)CN(Cc2ccc(Cl)cc2)S(C)(=O)=O)c1	-23%	u	-16%	u	i	12µM*
CCC(=O)Nc1cccc(-c2nnc(-c3ccccc3)o2)c1	11%	-3%	27%	-9%	i	i
CCCC(O)(c1ccc(Cl)cc1)C(CN1CCOCC1)c1ccccc1 (stereo not given)	13µM*	13%	-71%	3%	i	i
CN(C)S(=O)(=O)N1CCC(N2CCN(Cc3ccc(F)cc3)C(=O)C2=O)CC1	-1%	x	-1%	x	i	i
